This is part of a sample that, as a whole, favours compounds with a hit. Of some 79,000 tested, about 15% had one in any assay. A number with no mark means an inactive call. Activity calls are given as the source filed them. Cut-off read from the data, not from the text of the source: active = growth inhibition above about 70%; inactive = the rest.
Assays:
[1] = NCI Yeast Anticancer Drug Screen. Data for the rad52 strain (AID 147);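 note: 0% = growth of vehicle-treated control cultures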; conditions: S. cerevisiae rad52 mutant growth inhibition, stronger effect = higher value
How it was run: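 Here a repair-compromised yeast strain receives each compound; its growth is then quantified and normalised to vehicle-only controls.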

[2] = NCI Yeast Anticancer Drug Screen. Data for the wt1 strain (AID 149);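 note: 0% = growth of vehicle-treated wt1 cultures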; conditions: S. cerevisiae wt1 strain (SPY 50644) growth inhibition, stronger effect = higher value
How it was run: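 Measured: growth of wt1 yeast under compound versus vehicle treatment, reported as inhibition.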

[3] = NCI Yeast Anticancer Drug Screen. Data for the rad50EPP+ strain (AID 151);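 note: 0% = growth of vehicle-treated control cultures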; conditions: S. cerevisiae rad50 mutant strain, stronger effect = higher value
How it was run: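 Read-out is yeast growth inhibition relative to vehicle; cells used were the rad50EPP+ strain.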

[4] = NCI Yeast Anticancer Drug Screen. Data for the rad50 strain (AID 155);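 note: 0% = growth of vehicle-only cultures of the same strain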; conditions: S. cerevisiae rad50 strain growth inhibition, stronger effect = higher value
How it was run: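 Growth of the mutant yeast was measured after compound exposure and referenced to vehicle-treated cultures.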

[5] = NCI Yeast Anticancer Drug Screen. Data for the mec2-1 strain (AID 157); conditions: S. cerevisiae mec2-1 strain, stronger effect = higher value
How it was run: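 Using mec2-1 yeast: add compound, measure growth, express inhibition versus vehicle-treated cultures.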

[6] = NCI Yeast Anticancer Drug Screen. Data for the rad14 strain (AID 159);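 note: 0% = growth of vehicle-treated control cultures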; conditions: S. cerevisiae rad14 strain growth inhibition, stronger effect = higher value
How it was run: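 Here, inhibition of yeast growth was measured after compound exposure, using a strain with a genetic defect in DNA damage repair and vehicle-treated cultures as the reference.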

[7] = NCI Yeast Anticancer Drug Screen. Data for the sgs1 mgt1 strain (AID 161);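 note: 0% = growth of cultures given vehicle only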; conditions: S. cerevisiae sgs1 mgt1 strain, stronger effect = higher value
How it was run: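 Compounds are added to genetically altered yeast, and growth is compared with cultures given vehicle alone to give percent inhibition.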

[8] = NCI Yeast Anticancer Drug Screen. Data for the CLN2oe strain (AID 163);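 note: 0% = growth of vehicle-only control cultures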; conditions: S. cerevisiae CLN2oe strain, stronger effect = higher value
How it was run: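 Whole-cell yeast growth assay. A strain engineered for altered cell-cycle control received compound, and inhibition relative to vehicle-treated cultures was recorded.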

[9] = NCI Yeast Anticancer Drug Screen. Data for the cln2 rad14 strain (AID 165);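 note: 0% = growth equal to vehicle treated cultures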; conditions: S. cerevisiae cln2 rad14 strain, stronger effect = higher value
How it was run: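 Yeast strain cln2 rad14, bearing defects in cell cycle control and DNA repair, serves as the test system; values reflect growth inhibition compared with vehicle.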

[10] = NCI Yeast Anticancer Drug Screen. Data for the bub3 strain (AID 167); conditions: S. cerevisiae bub3 mutant strain, stronger effect = higher value
How it was run: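 Whole-cell yeast assay. The mutant strain was incubated with compounds, and growth inhibition was determined by comparison with vehicle-treated cells.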

[11] = NCI Yeast Anticancer Drug Screen. Data for the wt2 strain (AID 169);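 note: 0% = growth of vehicle-treated yeast cultures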; conditions: S. cerevisiae wt2 strain growth inhibition, stronger effect = higher value
How it was run: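 Treated yeast vs. vehicle-treated yeast: growth inhibition determined.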

[12] = NCI Yeast Anticancer Drug Screen. Data for the mlh1 strain (AID 171);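 note: 0% = growth of vehicle-treated control cultures of the same strain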; conditions: S. cerevisiae mlh1 strain growth inhibition, stronger effect = higher value
How it was run: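 A yeast strain with a defined genetic lesion serves as the test organism. Cultures receive compound or vehicle, and growth is measured.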

[13] = NCI Yeast Anticancer Drug Screen. Data for the sgs1 strain (AID 173);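 note: 0% = growth of vehicle-only control cultures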; conditions: S. cerevisiae sgs1 mutant, stronger effect = higher value
How it was run: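 A genetically defined yeast mutant is incubated with the test compound, and its growth is compared to that of the same strain given vehicle.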

[14] = NCI Yeast Anticancer Drug Screen. Data for the mlh1 rad18 strain (AID 175); conditions: S. cerevisiae mlh1 rad18 strain growth inhibition, stronger effect = higher value
How it was run: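 Steps: expose repair-defective yeast to compound; measure growth; express inhibition against vehicle-treated controls.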

[15] = NCI Yeast Anticancer Drug Screen. Data for the rad18 strain (AID 177); conditions: S. cerevisiae rad18 mutant growth inhibition, stronger effect = higher value
How it was run: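 Measured value is growth inhibition of a yeast strain bearing a DNA repair alteration, referenced to vehicle-treated cells.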

[16] = NCI Yeast Anticancer Drug Screen. Data for the mgt1 strain (AID 153); conditions: S. cerevisiae mgt1 mutant growth inhibition, stronger effect = higher value
How it was run: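 Measured: inhibition of mgt1 yeast growth by compound, normalized to vehicle-treated cultures.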

[17] = at 5.0 µM (retest, dose inferred, filed as 0.5)
[18] = at 50.0 µM (retest, dose inferred, filed as 5.0)

Cn1cnc(N)c1C(=N)[Se]
growth inhibition ([1]; at 1.2 µM): 7%
growth inhibition ([1]; at 3.7 µM): 26%
growth inhibition ([1]; at 11.0 µM): 70% (active)
growth inhibition ([1]; at 33.0 µM): 95% (active)
growth inhibition ([1]; at 100.0 µM): 95% (active)
growth inhibition ([2]; at 1.2 µM): -1%
growth inhibition ([2]; at 3.7 µM): 3%
growth inhibition ([2]; at 11.0 µM): 10%
growth inhibition ([2]; at 33.0 µM): 47%
growth inhibition ([2]; at 100.0 µM): 80% (active)
growth inhibition ([3]; at 1.2 µM): 66%
growth inhibition ([3]; at 3.7 µM): 90% (active)
growth inhibition ([3]; at 11.0 µM): 98% (active)
growth inhibition ([3]; at 33.0 µM): 98% (active)
growth inhibition ([3]; at 100.0 µM): 95% (active)
growth inhibition ([4]; at 1.2 µM): 27%
growth inhibition ([4]; at 3.7 µM): 59%
growth inhibition [4, 17]: -44%
growth inhibition ([4]; at 11.0 µM): 93% (active)
growth inhibition ([4]; at 33.0 µM): 95% (active)
growth inhibition [4, 18]: 89% (active)
growth inhibition ([4]; at 50.0 µM): 96.5% (active)
growth inhibition ([4]; at 100.0 µM): 93% (active)
growth inhibition ([5]; at 1.2 µM): -2%
growth inhibition ([5]; at 3.7 µM): 0%
growth inhibition [5, 17]: -46%
growth inhibition ([5]; at 11.0 µM): 48%
growth inhibition ([5]; at 33.0 µM): 93% (active)
growth inhibition [5, 18]: 50%
growth inhibition ([5]; at 50.0 µM): 86.5% (active)
growth inhibition ([5]; at 100.0 µM): 93% (active)
growth inhibition ([6]; at 1.2 µM): 9%
growth inhibition ([6]; at 3.7 µM): 15%
growth inhibition ([6]; at 11.0 µM): 46%
growth inhibition ([6]; at 33.0 µM): 91% (active)
growth inhibition ([6]; at 100.0 µM): 94% (active)
growth inhibition [7, 17]: -61%
growth inhibition [7, 18]: -32%
growth inhibition ([7]; at 50.0 µM): 13.3%
growth inhibition ([8]; at 1.2 µM): 1%
growth inhibition ([8]; at 3.7 µM): -2%
growth inhibition ([8]; at 11.0 µM): -3%
growth inhibition ([8]; at 33.0 µM): 11%
growth inhibition ([8]; at 100.0 µM): 28%
growth inhibition [9, 17]: -60%
growth inhibition [9, 18]: -40%
growth inhibition ([9]; at 50.0 µM): -53.6%
growth inhibition ([10]; at 1.2 µM): 4%
growth inhibition ([10]; at 3.7 µM): 15%
growth inhibition [10, 17]: -67%
growth inhibition ([10]; at 11.0 µM): 80% (active)
growth inhibition ([10]; at 33.0 µM): 97% (active)
growth inhibition [10, 18]: 64%
growth inhibition ([10]; at 50.0 µM): 78.2% (active)
growth inhibition ([10]; at 100.0 µM): 94% (active)
growth inhibition ([11]; at 1.2 µM): 10%
growth inhibition ([11]; at 3.7 µM): 25%
growth inhibition ([11]; at 11.0 µM): 59%
growth inhibition ([11]; at 33.0 µM): 77% (active)
growth inhibition ([11]; at 100.0 µM): 87% (active)
growth inhibition ([12]; at 1.2 µM): 2%
growth inhibition ([12]; at 3.7 µM): -3%
growth inhibition ([12]; at 11.0 µM): 28%
growth inhibition ([12]; at 33.0 µM): 60%
growth inhibition ([12]; at 100.0 µM): 89% (active)
growth inhibition ([13]; at 1.2 µM): 2%
growth inhibition ([13]; at 3.7 µM): -1%
growth inhibition ([13]; at 11.0 µM): 40%
growth inhibition ([13]; at 33.0 µM): 84% (active)
growth inhibition ([13]; at 100.0 µM): 92% (active)
growth inhibition [14, 17]: -126%
growth inhibition [14, 18]: 84% (active)
growth inhibition ([14]; at 50.0 µM): 80.5% (active)
growth inhibition ([15]; at 1.2 µM): -9%
growth inhibition ([15]; at 3.7 µM): 7%
growth inhibition ([15]; at 11.0 µM): 58%
growth inhibition ([15]; at 33.0 µM): 80% (active)
growth inhibition ([15]; at 100.0 µM): 91% (active)

CS(=O)(=O)OCCN(CCOS(C)(=O)=O)c1ccc(C=O)cc1
growth inhibition ([1]; at 1.2 µM): 11%
growth inhibition ([1]; at 3.7 µM): 33%
growth inhibition ([1]; at 11.0 µM): 62%
growth inhibition ([1]; at 33.0 µM): 83% (active)
growth inhibition ([1]; at 100.0 µM): 91% (active)
growth inhibition ([2]; at 1.2 µM): 0%
growth inhibition ([2]; at 3.7 µM): -19%
growth inhibition ([2]; at 11.0 µM): 10%
growth inhibition ([2]; at 33.0 µM): 28%
growth inhibition ([2]; at 100.0 µM): 49%
growth inhibition ([16]; at 1.2 µM): 5%
growth inhibition ([16]; at 3.7 µM): 13%
growth inhibition ([16]; at 11.0 µM): 32%
growth inhibition ([16]; at 33.0 µM): 58%
growth inhibition ([16]; at 100.0 µM): 78% (active)
growth inhibition ([4]; at 1.2 µM): 16%
growth inhibition ([4]; at 3.7 µM): 34%
growth inhibition [4, 17]: 33%
growth inhibition ([4]; at 11.0 µM): 60%
growth inhibition ([4]; at 33.0 µM): 80% (active)
growth inhibition [4, 18]: 84% (active)
growth inhibition ([4]; at 50.0 µM): 79.3% (active)
growth inhibition ([4]; at 100.0 µM): 92% (active)
growth inhibition ([5]; at 1.2 µM): 8%
growth inhibition ([5]; at 3.7 µM): 20%
growth inhibition [5, 17]: 29%
growth inhibition ([5]; at 11.0 µM): 43%
growth inhibition ([5]; at 33.0 µM): 75% (active)
growth inhibition [5, 18]: 88% (active)
growth inhibition ([5]; at 50.0 µM): 83.6% (active)
growth inhibition ([5]; at 100.0 µM): 90% (active)
growth inhibition ([6]; at 1.2 µM): 22%
growth inhibition ([6]; at 3.7 µM): 36%
growth inhibition ([6]; at 11.0 µM): 63%
growth inhibition ([6]; at 33.0 µM): 82% (active)
growth inhibition ([6]; at 100.0 µM): 91% (active)
growth inhibition [7, 17]: 26%
growth inhibition [7, 18]: 80% (active)
growth inhibition ([7]; at 50.0 µM): 79.4% (active)
growth inhibition ([8]; at 1.2 µM): -10%
growth inhibition ([8]; at 3.7 µM): -1%
growth inhibition ([8]; at 11.0 µM): 15%
growth inhibition ([8]; at 33.0 µM): 35%
growth inhibition ([8]; at 100.0 µM): 65%
growth inhibition [9, 17]: 8%
growth inhibition [9, 18]: 74% (active)
growth inhibition ([9]; at 50.0 µM): 65.2%
growth inhibition ([10]; at 1.2 µM): -6%
growth inhibition ([10]; at 3.7 µM): -3%
growth inhibition [10, 17]: -8%
growth inhibition ([10]; at 11.0 µM): 10%
growth inhibition ([10]; at 33.0 µM): 38%
growth inhibition [10, 18]: 37%
growth inhibition ([10]; at 50.0 µM): 73.2% (active)
growth inhibition ([10]; at 100.0 µM): 72% (active)
growth inhibition ([11]; at 1.2 µM): -1%
growth inhibition ([11]; at 3.7 µM): 12%
growth inhibition ([11]; at 11.0 µM): 18%
growth inhibition ([11]; at 33.0 µM): 43%
growth inhibition ([11]; at 100.0 µM): 85% (active)
